WT yeast gro inh: growth inhibition of WT yeast, mitochondrial fusion screen | mitochondrial fusion phenotypic screen, WT strain | AID 1362 | inhibition, % at 10 µM | hit rate 2.1% among 190,000; in the data active means inhibition above about 58%; tested in S. cerevisiae
KCC2 mod: KCC2 (human) Cl- transport modulation; hit rate 2.2% among 190,000; B-score of Tl+ flux slope (higher = more flux/activation; lower = inhibition) at 10 µM; AID 1456; KCC2 cells, thallium flux FluoZin-2 fluorescence;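 active means thallium flux slope and its plate-corrected score both differing from the plate sample mean at a set confidence after two filtering rounds, in either direction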;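 further: slope of fluorescence scaled to starting intensity during 10 to 20 s after thallium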
m-calpain inh: calpain II (pig) inhibition; purified calpain II, fluorogenic peptide substrate, 30 min; inhibition, % at 16 µM; hit rate 0.37% among 220,000; AID 1236;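 active means inhibition above about 50%, limit read from the data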
Lmaj promast: reduces viability of Leishmania major promastigotes. hit rate 9% among 200,000. resazurin fluorescence viability. AID 1063. inhibition, % at 10 µM; in the data active means inhibition above about 50%;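 further: promastigotes grown with compound for 44 hours at 28 °C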
ROMK primary: human ROMK K+ channel modulation, primary screen; hit rate 2% among 130,000; B-score at 10 µM; Tet-inducible ROMK, thallium flux fluorescence; actives lie on both sides; AID 1918;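 active means signal ratio slope over the read window, or its plate-corrected B-score, at least 3 SD from the plate mean, either direction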;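 further: B-score of the F/F0 ratio slope over 7 to 12 s after thallium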
Target sequence (P48048 whole entry, looked up): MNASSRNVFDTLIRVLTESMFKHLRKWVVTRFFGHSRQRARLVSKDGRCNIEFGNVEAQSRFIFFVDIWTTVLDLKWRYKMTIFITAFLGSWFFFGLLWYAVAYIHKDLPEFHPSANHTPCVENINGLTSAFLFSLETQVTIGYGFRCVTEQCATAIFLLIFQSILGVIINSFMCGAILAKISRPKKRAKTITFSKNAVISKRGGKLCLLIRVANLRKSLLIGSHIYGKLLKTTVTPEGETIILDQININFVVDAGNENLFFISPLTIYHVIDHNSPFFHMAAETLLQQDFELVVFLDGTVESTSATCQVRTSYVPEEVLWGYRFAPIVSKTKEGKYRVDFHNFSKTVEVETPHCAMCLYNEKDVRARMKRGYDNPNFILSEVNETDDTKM
Active calls of the source: *; nt = no result given. Sampled rows, rich in hits. Any-hit rate of the full collection: about 12%.

SMILES	WT yeast gro inh	KCC2 mod	m-calpain inh	Lmaj promast	ROMK primary
Cc1cc2oc(=O)cc(CN3CCN(C/C=C/c4ccccc4)CC3)c2cc1O	9	0.46	-12	100*	-3.1
CC1=CC(=O)C(C(C)C)=C/C1=N/OC(=O)c1cccc([N+](=O)[O-])c1	-1	-0.047	-12	100*	-0.074
CCCC[C@@H]1CNC(=S)N1CCc1cccc2ccccc12	75*	0.86	18	20	nt
O=S(=O)(Nc1ccc(N=Nc2ccc(O)c3ccccc23)cc1)c1ccccc1	59*	0.76	-50	86*	1.7
c1ccc(-c2n[nH]c3c2CCC3)cc1	7	-1.8	13	0	nt
COc1ccc2c(c1OC)CN1CCc3cc4c(cc3[C@@H]1[C@@H]2O)OCO4	-7	-0.069	5	-1	-0.4
O=C(N1CCOCC1)N1CCC(c2nc(-c3ccc(S(=O)(=O)N4CCOCC4)cc3)no2)CC1	-15	nt	-21	11	-0.34
CC(=O)c1cccc(NC(=O)NC(C)c2ccncc2)c1 (stereo not drawn)	-2	0.45	5	-7	0.45
O=C(C1CCC(CNc2c(N3CCCCC3)c(=O)c2=O)CC1)N1CCCC1 (stereo not drawn)	nt	0.62	-1	nt	0.97
CCOc1cc(C(=O)OC(C)C(=O)Nc2ncc(Cl)cc2Cl)ccc1OCC(=O)N1CCOCC1 (stereo not drawn)	12	1.3	27	73*	nt
O=C(CCCN1C(=O)c2cccc3cccc(c23)C1=O)N1CCN(c2ccccc2O)CC1	11	-0.15	-5	70*	-0.88
C/C(CCN1CCc2nc(-c3ccccc3)c(-c3ccccc3)cc2C1)=N\OC[C@@H](C)[C@H](OCc1ccccc1)C(C)C	61*	-0.02	30	4	-0.52
CCCCNc1nc2ccccc2[nH]1	nt	nt	12	25	nt
CC(C)(C)c1ccc(-c2csc(NC(=O)CN3C(=O)NC4(CCCCC4)C3=O)n2)cc1	-18	0.45	-9	99*	-0.069
Cc1cnc(C(=O)OCC(=O)NCc2ccc3c(c2)OCO3)cn1	-1	nt	-42	-4	0.86
COc1cc(CN2CCC(C(=O)N3CCCC(C)C3)CC2)cc(Br)c1O (stereo not drawn)	-1	nt	-14	76*	1.1
CC(=O)c1c(C)[nH]c(C(=O)OCC(=O)c2c(N)n(C)c(=O)n(C)c2=O)c1C	9	1	21	-8	-0.98
CCOc1ccc(-n2c(-c3ccccc3)c[n+]3c2CCC3)cc1	-6	-0.31	22	94*	nt
COc1cc(CN2CC(=O)N(c3ccc(C)cc3)C2=S)cc(OC)c1OC	-16	-0.26	-5	82*	0.055
c1ccc(-c2nc(NCC3CCCO3)c3ccccc3n2)nc1 (stereo not drawn)	18	0.79	11	100*	0.6
COC(=O)Cn1c(=NC(=O)C2COc3ccccc3O2)sc2cc(S(N)(=O)=O)ccc21 (stereo not drawn)	-5	-8.1e-05	8	-1	-0.24
Cn1c(-c2ccccc2)c(C=O)c2ccccc21	5	-3.1	1	-8	-0.22
O=[N+]([O-])c1nn(-c2ccc(Cl)cc2)n(O)c1=NCc1cccnc1	6	1.1	12	96*	0.026
COc1ccccc1C1C(C(C)=O)=C(C)N=c2s/c(=C\c3cc(OC)c(OC)c(OC)c3)c(=O)n21 (stereo not drawn)	19	-0.58	-29	55*	nt
Clc1ccc(C2=NNC(=NCc3ccc4c(c3)OCO4)SC2)cc1	61*	-1	31	16	nt
SMILES	WT yeast gro inh	KCC2 mod	m-calpain inh	Lmaj promast	ROMK primary
O=C(NC(=S)Nc1cccnc1)c1cccs1	11	4.5	-23	-7	-0.17
Cc1cc(C)n(-c2nc(-n3nc(C)cc3C)c3c4c(sc3n2)COC(C)(C)C4)n1	16	nt	-7	5	-0.011
CCOC(=O)N1CCN(CC(O)COc2ccc(C)cc2C(C)(C)C)CC1 (stereo not drawn)	27	1.4	-15	98*	-1.3
CCOC(=O)c1[nH]ncc1CN1CCCC(C(=O)c2ccc(C(C)(C)C)cc2)C1 (stereo not drawn)	20	-1.9	22	74*	-0.94
CC(=O)c1ccc(N(C(=O)Cn2nnc3ccccc32)C(C(=O)NC2CCCCC2)c2cn(C)nc2C)cc1 (stereo not drawn)	-1	-0.6	-29	-5	nt
CCc1nnc(NC(=O)c2cccc(C(=O)Nc3nnc(CC)s3)n2)s1	63*	0.037	9	99*	nt
COc1ccc(N(C)S(=O)(=O)c2cccc(C(=O)Nc3ccc(-n4cnnn4)cc3)c2)cc1	-12	0.58	-24	5	nt
CCN1CCN(CCOc2ccccc2OCc2ccccc2)CC1	5	0.18	-40	9	-0.58
COc1ccc(C(=O)NC(=S)NNC(=O)c2c(-c3ccccc3)noc2C)cc1OC	nt	1	-34	nt	nt
CCOC(=O)c1ccc(NC2=CC(=O)C(=O)c3ccccc32)cc1	1	0.47	-57	100*	nt
COc1ccc(O)c(-c2cc(-c3cccc(Br)c3)n[nH]2)c1	-3	-0.47	-20	37	0.59
O=C1OCC(CO)(CO)N=C1NNc1ccc(Cl)c(Cl)c1	68	nt	17	100*	0.012
Cc1nc2c(-c3ccccc3)c(C)nn2c(N)c1-c1ccccc1	74*	1	3	100*	nt
Cc1c(N2C(=O)/C(=C/C3CC=CCC3)SC2=S)c(=O)n(-c2ccccc2)n1C (stereo not drawn)	nt	0.021	-30	nt	nt
COC(=O)C(Sc1nc(C)cc(C)c1C#N)c1ccccc1 (stereo not drawn)	25	-0.34	32	98*	nt
COc1ccccc1CC(=O)Nc1cccc(C(=O)Nc2nccs2)c1	nt	-0.27	8	nt	nt
CC(C)C(NC(=O)C1CCCCC1)C(=O)NCCc1ccccc1 (stereo not drawn)	-3	-0.6	-8	8	0.66
CC1(C)CC(=O)C=C(NCc2ccc(Cl)c(Cl)c2)C1	12	-1.6	-25	8	-0.088
CCN(CC)C(=O)Oc1ccc(Cl)c2cccnc12	-18	0.00046	-43	-2	-0.42
COc1ccc(NC(=S)N(Cc2ccccn2)Cc2ccccc2Cl)cc1	75*	-0.23	5	37	0.12
CN(C)c1ccc(O)c2c1CC1CC3[C@@H](N(C)C)C(=O)C(C(N)=O)=C(O)[C@]3(O)C(=O)C1=C2O (stereo partly drawn)	60*	0.28	-47	83*	nt
Cc1cc(C(=O)NCCCn2ccnc2)sc1-c1ccccc1	14	0.38	-7	99*	nt
Cc1cccc2cc(CN(Cc3ccco3)C(c3nnnn3CCc3ccccc3)C(C)C)c(=O)[nH]c12 (stereo not drawn)	25	-0.98	-78	87*	nt
Oc1ccccc1/C=N/Nc1ccccc1	79*	-0.00032	18	13	-0.77
COc1ccc(OC)c(-c2csc(NC(=O)CSc3ccc(Br)cc3)n2)c1	36	0.84	3	53*	0
O=C(C1CCN(S(=O)(=O)c2cccc3nsnc23)CC1)N1CCc2ccccc21	-4	-3.6	2	87*	nt
COC(=O)c1c(NC(=O)CN2CCCc3ccccc32)sc(C)c1C	-13	0.86	30	89*	nt
Cc1cc(NC(=S)N(Cc2ccc(Br)cc2)Cc2ccc(C(=O)O)cc2)ccc1Cl	70*	-2.2	47	-4	0.0028
O=C(c1ccccn1)N(c1ccccc1)C1(C(=O)NC2CCCCC2)CCCCC1	-8	0.11	-7	-1	0.92
Cc1c(Cl)cccc1NC(=S)NCCCN(C)C	-12	1.5	0	82*	nt

From PubChem BioAssay
